# From publication PMC4336329 (PLoS ONE, 2015)
# The campaign covered roughly 310,000 compounds. About 2,200 (0.71%) showed an effect of 50% or more. The effect is printed as a negative number. The sample holds strong results, similar compounds and a random draw of the others, so the mix is not that of the screen.
# Target: human ether-à-go-go-related gene (hERG) potassium channel (human, UniProt Q12809)
# Test: primary screen, population patch clamp on CHO cells stably expressing hERG; higher = less effect of the substance
# Chain of human ether-à-go-go-related gene (hERG) potassium channel (Q12809 whole entry, looked up): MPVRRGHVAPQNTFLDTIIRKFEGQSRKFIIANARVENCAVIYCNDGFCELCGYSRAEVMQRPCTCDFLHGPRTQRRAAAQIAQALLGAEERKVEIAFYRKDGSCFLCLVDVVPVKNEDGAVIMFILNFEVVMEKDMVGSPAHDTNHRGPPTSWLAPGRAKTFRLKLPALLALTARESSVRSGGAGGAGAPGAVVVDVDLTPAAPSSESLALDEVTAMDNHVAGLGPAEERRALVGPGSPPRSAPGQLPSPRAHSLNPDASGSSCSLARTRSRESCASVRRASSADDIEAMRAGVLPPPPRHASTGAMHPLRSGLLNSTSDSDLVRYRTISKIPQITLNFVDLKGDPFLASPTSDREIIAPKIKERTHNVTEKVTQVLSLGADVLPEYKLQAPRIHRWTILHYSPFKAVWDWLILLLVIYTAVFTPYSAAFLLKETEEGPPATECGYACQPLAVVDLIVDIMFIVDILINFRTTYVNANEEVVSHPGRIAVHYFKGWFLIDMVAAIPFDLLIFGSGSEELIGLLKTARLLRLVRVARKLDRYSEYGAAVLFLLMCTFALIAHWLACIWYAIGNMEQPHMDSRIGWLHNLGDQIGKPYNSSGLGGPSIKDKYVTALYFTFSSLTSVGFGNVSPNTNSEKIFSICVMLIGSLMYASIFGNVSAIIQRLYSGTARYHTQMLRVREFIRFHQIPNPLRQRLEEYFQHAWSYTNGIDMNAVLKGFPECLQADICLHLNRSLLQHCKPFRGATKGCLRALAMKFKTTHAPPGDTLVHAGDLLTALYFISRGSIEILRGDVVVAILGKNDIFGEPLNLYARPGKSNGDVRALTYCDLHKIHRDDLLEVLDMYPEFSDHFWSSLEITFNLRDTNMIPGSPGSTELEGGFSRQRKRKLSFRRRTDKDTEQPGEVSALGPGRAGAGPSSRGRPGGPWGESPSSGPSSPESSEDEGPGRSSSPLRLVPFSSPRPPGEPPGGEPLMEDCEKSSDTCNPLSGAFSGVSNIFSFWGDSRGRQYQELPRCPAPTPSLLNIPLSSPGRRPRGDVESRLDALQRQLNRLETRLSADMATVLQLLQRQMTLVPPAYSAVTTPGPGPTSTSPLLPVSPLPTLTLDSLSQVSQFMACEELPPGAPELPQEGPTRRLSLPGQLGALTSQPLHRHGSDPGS
row,Structure (SMILES),"hERG current change (%, negative = inhibition) at 1uM [%]"
1,COc1cc2c(cc1OC)CN(C(=O)COc1ccccc1[N+](=O)[O-])CC2,9.5
2,COc1ccc(OC)c(CN2CCC(CNC(=O)Nc3cccc(Cl)c3)CC2)c1,-26.3
3,CCCCCn1c(=O)c(C(=O)c2ccccc2)nc2ccccc21,-52.5
4,CCOCC(=O)Nc1c(C(=O)N2CCN(c3ncccn3)CC2)oc2ccccc12,5.42
5,O=C(COc1ncnc2cc([N+](=O)[O-])ccc12)N(CCc1ccccc1)Cc1ccccc1,18.9
6,Cc1ccc2[nH]c3c(=O)n(CCN4CCOCC4)cnc3c2c1,6.2
7,CCn1c(=N)n(CC(O)COc2cccc(C)c2)c2ccccc21.Cl (stereo not shown),-16
8,CC(C)c1ccccc1NC(=O)COC(=O)CNC(=O)c1ccc(Br)cc1,11
9,CCOC(=O)c1c(NC(=O)c2ccc(S(=O)(=O)N3CCOCC3)cc2)sc2c1CC(C)(C)NC2(C)C,11.9
10,CCOCCCNC(=S)Nc1cc(OCC)c(NC(=O)c2ccco2)cc1OCC,7.7
11,CN(C)S(=O)(=O)N1CCN(c2ccc([N+](=O)[O-])cc2)CC1,-60.5
12,COc1ccc(CNC(=O)C(C)Sc2nc3ccccc3c(=O)n2CC2CCCO2)cc1 (stereo not shown),-17.5
13,CCN(CC(=O)Nc1ccc(NC(C)=O)cc1)C(=O)CSc1nnc(-c2ccco2)n1CC,16.2
14,CCN(Cc1ccncc1)C(=O)c1cc(COc2c(F)cccc2F)on1,-8.09
15,C/C=C(\C)CN1CCC(Oc2cc(C(=O)NC3CC3)ccc2OC)CC1,-59.9
16,COc1nc(Nc2ccc([N+](=O)[O-])cc2)nc(NC2CCCCC2)n1,11.2
17,Cc1cccn2c(=O)c3cc(C(=O)NC(C)C)c(=N)n(Cc4ccncc4)c3nc12,-67.2
18,CC(C)n1cc(CN2CCC(n3nccc3NC(=O)C3CCCC3)CC2)cn1,6.1
19,COCCNC(=S)Nc1ccc2nc(N3CCOCC3)cc(C)c2c1,14.9
20,COCCCn1c(=NC(C)=O)c(C#N)cc2c(=O)n3cccc(C)c3nc21,-7.03
21,CCOC(=O)C(C)n1cnc2c(nnn2Cc2ccc(C)cc2)c1=O (stereo not shown),11.6

row,Structure (SMILES),"hERG current change (%, negative = inhibition) at 1uM [%]"
1,Cc1ccc(CSc2ccc(-c3ccc4c(c3)OCO4)nn2)cc1,12.7
2,COC(=O)c1cc(S(=O)(=O)NCC2CCN(Cc3cccc(Cl)c3)CC2)c[nH]1,5.82
3,CN1CCN(c2ccc(CNS(=O)(=O)Cc3cccc(C(F)(F)F)c3)cc2)CC1,7.74
4,CC(CN1CCC(n2nccc2NC(=O)c2ccccc2Cl)CC1)c1ccccc1 (stereo not shown),-43.6
5,CCCn1c(=N)n(CCOc2ccc(OC)cc2)c2ccccc21,-22
6,O=C(CCCc1ccccc1)N1CCN(c2ccc([N+](=O)[O-])cc2)CC1,-48.2
7,CCC(Cc1ccccc1)NS(=O)(=O)c1csc(C(N)=O)c1 (stereo not shown),22.5
8,COc1ccccc1C1CCN(Cc2ccccc2)CC1,8.45
9,O=C(CSc1ccccc1)N1CCCC(N2CCN(c3ccc(F)cc3)CC2)C1 (stereo not shown),-56
10,Cc1cccc(OCCSCc2nc3ccccc3[nH]2)c1,12.1
11,C/C(=N/NC(=O)c1ccco1)c1cccc(NC(=O)c2ccc(C)o2)c1,-8.71
12,CCSc1nnc(-c2ccc(OC)cc2)o1,3.96
13,OCC1(CCCc2ccccc2)CCN(Cc2cc(F)ccc2F)CC1,-6.63
14,COc1ccc(CN2CCC(C(=O)N(C)CCc3ccc(OC)c(OC)c3)CC2)c(OC)c1.O=C(O)C(=O)O,-18
15,CCCn1c(SCC(=O)N2CCN(C(=O)c3ccco3)CC2)nc2ccccc2c1=O,-84.8
16,N=c1c(C(=O)NC2CCCC2)cc2c(=O)n3ccccc3nc2n1C1CCCCC1,-86.9
17,Cc1cc2oc3c(c(=O)c2cc1C)C(c1ccc(C(C)C)cc1)N(CCCN1CCOCC1)C3=O (stereo not shown),13
18,CCOC(=O)C(OC(=O)c1sc(=S)n(C)c1C)C(C)=O (stereo not shown),18
19,O=[N+]([O-])c1ccc(NC(=S)N/C(=N/CS(=O)(=O)c2ccccc2)c2ccccc2)cc1,11
20,COc1ccccc1CNC(=O)CN1CCC(NC(=O)c2ccccc2F)CC1.Cl,1.06
21,O=C(CNC(=S)N(CCCN1CCOCC1)Cc1cccs1)NCc1ccccc1Cl,-35.5

row,Structure (SMILES),"hERG current change (%, negative = inhibition) at 1uM [%]"
1,CCN(CC(=O)NCc1cccs1)C(=O)/C=C/c1cccc(Br)c1,-42.3
2,CCC(=O)N1CCN(c2ccccc2NC(=O)Cc2ccc(Cl)cc2)CC1,-41.5
3,O=C(/C=C/c1ccc(F)cc1)Nc1cc(S(=O)(=O)N2CCOCC2)ccc1N1CCCC1,-60.3
4,CCOC(=O)N1CCN(C(=O)C2CCN(C(=O)c3ccc([N+](=O)[O-])cc3)CC2)CC1,-26.9
5,O=C(CC1CCCCC1)c1c(O)c2ccccc2oc1=O,-4.69
6,CSc1ccc(/C=C(/NC(=O)c2ccccc2)C(=O)NCCN2CCOCC2)cc1,-10.3
7,O=C(O)C1CC=CCC1C(=O)N1CCCC1 (stereo not shown),-1.33
8,CN(CC1CCCN(CCc2ccc(Cl)cc2)C1)C(=O)c1ccco1 (stereo not shown),11.1
9,COc1cc(CN2CCC(n3nccc3NC(=O)C3CC3)CC2)cc(OC)c1,-29.5
10,CCN(CC)CCOC(=O)c1ccc(Cl)cc1Cl.Cl,-8.41
11,C=Cc1ccc(Cn2c(=O)n(C)c(=O)c3sccc32)cc1,12.4
12,Br.COC(=O)CN1C2=NCCCN2c2ccccc21,-3.47
13,CCCCN(C)Cc1c(O)ccc2c(-c3ccccc3)cc(=O)oc12,-4.52
14,CC1CCCCC1NC(=O)CCn1c(=O)sc2ccccc21 (stereo not shown),18
15,COc1cc(NC(=O)C(C)Oc2ccccc2)c(C(=O)O)cc1OC (stereo not shown),9.7
16,CCN(CC1CCCN(CCc2cccc(OC)c2)C1)C(=O)c1ccc(COC)o1 (stereo not shown),-51.1
17,Cc1nc(C(=O)Nc2cc(Cl)ccc2Cl)nn1-c1cc(OC(C)C)c(Cl)cc1Cl,-0.146
18,Cc1sc2nc(CN3CCCC3)nc(N3CCN(S(=O)(=O)c4cccs4)CC3)c2c1C,-65.2
19,C/C=C(/C)C(=O)OC1c2c(ccc3ccc(=O)oc23)OC(C)(C)C1OC(C)=O (stereo not shown),-36.9
